According to ChEMBL document CHEMBL1157539, “Thousands of chemical starting points for antimalarial lead identification” (Nature, 2010):

Tested on: Plasmodium falciparum
Test: GSK_TCMDC: Inhibition of Plasmodium falciparum 3D7 in whole red blood cells, using parasite LDH activity as an index of growth. Test compounds present at 2uM
Type: functional

Row | SMILES | Inhibition [%]
1 | Cc1ccc(O)cc1Nc1ccnc2cc(-c3csc(CNCCN4CCOCC4)n3)ccc12 | 100
2 | Cl.O=S(=O)(c1ccc(OCc2ccc(Cl)cc2)cc1)c1cc2c(c(-c3ccc(F)cc3)c1)CCN(CC1CC1)CC2 | 84
3 | CC(C)[C@H](NC(=O)c1ccc(O)c(-c2ccc(Cl)c(Cl)c2)c1)C(=O)NCCN1CCCC1 | 98
4 | O=C(NC1CCN(CC2(c3ccccc3)CCCC2)CC1)c1n[nH]cc1Cl | 83
5 | Oc1ccc(Cl)cc1-c1cc(C(F)(F)F)nc(-c2ccccc2)n1 | 99
6 | NC1CCCN(Cc2cccc(-c3ccc(-c4nc5cc(F)ccc5[nH]4)cc3)c2)C1.O=C(O)C(F)(F)F (centres undefined) | 100
7 | COC(=O)C(Cc1ccccc1)NC(=O)NC1CCN(c2ccnc(Nc3ccc(F)cc3)n2)C1 (centres undefined) | 90
8 | CN1CCN(CC(O)CNC(=O)Nc2ccc(Br)cc2)CC1.O=C(O)C(F)(F)F (centres undefined) | 100
9 | COCCn1c(Sc2ccc(C#N)c([N+](=O)[O-])c2)nnc1-c1ccc(N(C)C)cc1 | 89
10 | Cc1cc(N2CCCN(C)CC2)nc(Nc2ccc(Br)cc2)n1 | 94
11 | CN1CCN(c2ccnc3ccc(NC(=O)Nc4ccc(-c5ccncc5)c5ccccc45)cc23)CC1 | 100
12 | CS(=O)(=O)NCCCNCc1cccc(-c2ccc(-c3nc4cc(C(F)(F)F)ccc4[nH]3)cc2)c1.O=C(O)C(F)(F)F | 100
13 | N=C(N)NC(=O)Nc1cc(Cl)c(Br)c(Cl)c1 | 100
14 | CN(C)CCOc1ccc2nc(-c3cccc(OCc4ccccc4)c3)[nH]c2c1C#N | 100
15 | COc1ccc(S(=O)(=O)Nc2ccc(C(=O)NCc3ccc(C(F)(F)F)cc3)cc2)cc1N1CCN(CC2CC2)CC1.O=C(O)C(F)(F)F | 95
16 | Br.CCCCCCCn1c2c(c(=N)c3c1CCC3)CCCC2 | 98
17 | COc1ccc(NC(=O)CCNc2cc(C)nc(NCc3ccccc3C)n2)cc1.O=C(O)C(F)(F)F | 94
18 | Br.C=CCNC(CCCCC)c1ccc(OCCOc2ccc(C(CCCCC)NCC=C)cc2)cc1 (centres undefined) | 88
19 | CCCCCCCCNCc1c(O)ccc2ccccc12.Cl | 99
20 | CC1(C)N=C(N)N=C(N)N1OCCCc1ccccc1.Cl | 96
21 | COC(=O)C1=CNC=C(C(=O)OC)C1c1ccc(Cl)c([N+](=O)[O-])c1 | 93
22 | CCCCCCOc1ccc(/C(N)=N\Cc2ccccc2)c2c1CCCC2.Cl | 96
23 | CCOc1cc(Cl)c(C(C)NC(=O)c2cccc(OC)c2)cc1OCC (centres undefined) | 98
24 | CCCOc1cc(OCCC)cc(-c2ccc(C(=O)Nc3ccc4ccc(C)nc4c3)c(=O)[nH]2)c1 | 100
25 | COc1ccc(-c2ccc(S(=O)(=O)Nc3cc4c(cc3OC(C)C)CCN(C)CC4)cc2)cc1.Cl | 98
26 | Cc1cc(OCCCN2CCC(NS(=O)(=O)c3cccc(Br)c3)CC2)c2ccccc2n1 | 95
27 | Cc1ccc(CNC(=O)[C@H](Cc2ccccc2)Nc2cc(C)nc(NCc3ccccc3C)n2)cc1.O=C(O)C(F)(F)F | 97
28 | Cc1ccc2[nH]c(-c3ccccc3)cc(=NN=Cc3cccnc3)c2c1 | 99
29 | CCNC[C@H]1CCCN1CCOc1ccc(-n2cnc3cc(-c4ccc(Cl)cc4)sc3c2=O)cc1OC.O=C(O)C(F)(F)F | 97

Tested on: Plasmodium falciparum
Test: GSK_TCMDC: Inhibition of Plasmodium falciparum Dd2 in whole red blood cells, using parasite LDH activity as an index of growth. Test compounds present at 2uM
Type: functional

Row | SMILES | Inhibition [%]
30 | Cc1nn(C)c(C)c1CN(Cc1nc(-c2cccc(Oc3ccccc3)c2)oc1C)C1CC1 | 98
31 | CN1CCN(CCCN(Cc2cccc(-c3ccc(CNCCc4ccccc4)cc3)c2)C(=O)Nc2ccccc2)CC1.O=C(O)C(F)(F)F | 91
32 | CN1CCN(c2ccc(-c3cc(-c4cc(F)c(F)c(F)c4)cnc3N)cc2)CC1 | 12
33 | O=C(NCC(CCN1CCC(c2c[nH]c3ccccc23)CC1)c1ccccc1)Nc1ccc(Cl)c(Cl)c1 (centres undefined) | 53
34 | CC(C)(C)c1ccc(CNC(=O)c2cc(CNC3CCNC3)ccc2O)cc1 (centres undefined) | 1
35 | CN(C)c1ccc(CN2CCC(NC(=O)c3ccc(-c4ccccc4F)s3)CC2)cc1.O=C(O)C(F)(F)F | 27
36 | CC(C)N1CCC(N(Cc2ccc(-c3ccc(C(F)(F)F)cc3)cc2)C(=O)Cn2c(SCc3cccc(F)c3F)nc(=O)c3ccccc32)CC1.O=C(O)C(O)C(O)C(=O)O | 75
37 | COc1ccc(CN(C)CCCc2ccc(NC(=O)c3cccc4c(=O)c5cccc(F)c5[nH]c34)cc2)cc1OC | 94
38 | Cn1nc(-c2cccc(CN[C@@H]3CCc4ccc(O)cc43)c2)c2cnc(NC3CCCC3)nc21 | 76
39 | O=C(NCCc1ccccc1)N(Cc1cccc(-c2ccc(CNCc3ccc4c(c3)OCO4)cc2)c1)C1CCN(Cc2ccccc2)CC1.O=C(O)C(F)(F)F | 70
40 | Cc1noc(C)c1-c1cccc(CNCc2ccc(-c3ccc(-c4nc5cc(C(F)(F)F)ccc5[nH]4)s3)cc2)c1.O=C(O)C(F)(F)F | 99
41 | Cc1ccc(O)cc1Nc1ccnc2cc(-c3csc(CNCCN4CCOCC4)n3)ccc12 | 99
42 | Cl.O=S(=O)(c1ccc(OCc2ccc(Cl)cc2)cc1)c1cc2c(c(-c3ccc(F)cc3)c1)CCN(CC1CC1)CC2 | 14
43 | CC(C)[C@H](NC(=O)c1ccc(O)c(-c2ccc(Cl)c(Cl)c2)c1)C(=O)NCCN1CCCC1 | 83
44 | O=C(NC1CCN(CC2(c3ccccc3)CCCC2)CC1)c1n[nH]cc1Cl | 87
45 | Oc1ccc(Cl)cc1-c1cc(C(F)(F)F)nc(-c2ccccc2)n1 | 92
46 | NC1CCCN(Cc2cccc(-c3ccc(-c4nc5cc(F)ccc5[nH]4)cc3)c2)C1.O=C(O)C(F)(F)F (centres undefined) | 99
47 | COC(=O)C(Cc1ccccc1)NC(=O)NC1CCN(c2ccnc(Nc3ccc(F)cc3)n2)C1 (centres undefined) | 14
48 | CN1CCN(CC(O)CNC(=O)Nc2ccc(Br)cc2)CC1.O=C(O)C(F)(F)F (centres undefined) | 100
49 | COCCn1c(Sc2ccc(C#N)c([N+](=O)[O-])c2)nnc1-c1ccc(N(C)C)cc1 | 66

Row | SMILES | Inhibition [%]
50 | Cc1cc(N2CCCN(C)CC2)nc(Nc2ccc(Br)cc2)n1 | 14
51 | CN1CCN(c2ccnc3ccc(NC(=O)Nc4ccc(-c5ccncc5)c5ccccc45)cc23)CC1 | 84
52 | CS(=O)(=O)NCCCNCc1cccc(-c2ccc(-c3nc4cc(C(F)(F)F)ccc4[nH]3)cc2)c1.O=C(O)C(F)(F)F | 85
53 | N=C(N)NC(=O)Nc1cc(Cl)c(Br)c(Cl)c1 | 100
54 | CN(C)CCOc1ccc2nc(-c3cccc(OCc4ccccc4)c3)[nH]c2c1C#N | 86
55 | COc1ccc(S(=O)(=O)Nc2ccc(C(=O)NCc3ccc(C(F)(F)F)cc3)cc2)cc1N1CCN(CC2CC2)CC1.O=C(O)C(F)(F)F | 1
56 | Br.CCCCCCCn1c2c(c(=N)c3c1CCC3)CCCC2 | 98
57 | COc1ccc(NC(=O)CCNc2cc(C)nc(NCc3ccccc3C)n2)cc1.O=C(O)C(F)(F)F | 61
58 | Br.C=CCNC(CCCCC)c1ccc(OCCOc2ccc(C(CCCCC)NCC=C)cc2)cc1 (centres undefined) | 48
59 | CCCCCCCCNCc1c(O)ccc2ccccc12.Cl | 94
60 | CC1(C)N=C(N)N=C(N)N1OCCCc1ccccc1.Cl | 94
61 | COC(=O)C1=CNC=C(C(=O)OC)C1c1ccc(Cl)c([N+](=O)[O-])c1 | 79
62 | CCCCCCOc1ccc(/C(N)=N\Cc2ccccc2)c2c1CCCC2.Cl | 35
63 | CCOc1cc(Cl)c(C(C)NC(=O)c2cccc(OC)c2)cc1OCC (centres undefined) | 92
64 | CCCOc1cc(OCCC)cc(-c2ccc(C(=O)Nc3ccc4ccc(C)nc4c3)c(=O)[nH]2)c1 | 76
65 | COc1ccc(-c2ccc(S(=O)(=O)Nc3cc4c(cc3OC(C)C)CCN(C)CC4)cc2)cc1.Cl | 2
66 | Cc1cc(OCCCN2CCC(NS(=O)(=O)c3cccc(Br)c3)CC2)c2ccccc2n1 | 28
67 | Cc1ccc(CNC(=O)[C@H](Cc2ccccc2)Nc2cc(C)nc(NCc3ccccc3C)n2)cc1.O=C(O)C(F)(F)F | 50
68 | Cc1ccc2[nH]c(-c3ccccc3)cc(=NN=Cc3cccnc3)c2c1 | 39
69 | CCNC[C@H]1CCCN1CCOc1ccc(-n2cnc3cc(-c4ccc(Cl)cc4)sc3c2=O)cc1OC.O=C(O)C(F)(F)F | 39
